Test results reported in the supplement of paper PMC8975748.
Structures can show the parent of a compound that is named as a salt. ± gives the standard deviation of the averaged measurements.

Key:
[1] = system: Saccharomyces cerevisiae BY4741 SeMeCo community; experiment: mean cell size (pixel area) (pixels); higher = larger cells; conditions: 10 µM; 24 h; SM minimal medium
In short: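 Mean cell pixel area per well was determined by automated confocal microscopy with Harmony analysis of paraformaldehyde-fixed cells. The cells, a Saccharomyces cerevisiae BY4741 community of four plasmids that each complement one auxotrophy and carry a fluorescent marker, were incubated for 24 h with drug at a final 10 µM in SM medium in 384-well plates. Numbers are averaged over 3 replicates. Same SeMeCo high-content imaging drug screen: Selleck FDA-approved drugs at 10 µM, 24 h in SM medium, 384-well plates, 3 replicates.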

[2] = system: Saccharomyces cerevisiae BY4741 SeMeCo community; experiment: z-score of prototroph abundance vs DMSO median; higher = larger share of this subpopulation than in DMSO controls; conditions: 10 µM; 24 h; SM minimal medium; subpopulation (auxotrophy): Prototroph
In short: (§1)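 Subpopulation abundance was reported as a z-score against the median of vehicle wells. The Saccharomyces cerevisiae BY4741 community, carrying four plasmids that each restored one auxotrophy and encoded a distinct fluorescent protein, was grown 24 h in minimal SM medium in 384-well plates holding library drugs at 10 µM final. Cells were paraformaldehyde-fixed and imaged by automated confocal microscopy, with single-auxotroph fluorescent strains used for thresholds and autofluorescence correction.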

[3] = system: Saccharomyces cerevisiae BY4741 SeMeCo community; experiment: z-score of subpopulation abundance vs DMSO median, subpopulation auxotrophic for M; higher = larger share of this subpopulation than in DMSO controls; conditions: 10 µM; 24 h; SM minimal medium; subpopulation (auxotrophy): M
In short: as §1

[4] = system: Saccharomyces cerevisiae BY4741 SeMeCo community; experiment: z-score of subpopulation abundance vs DMSO median, subpopulation auxotrophic for L; higher = larger share of this subpopulation than in DMSO controls; conditions: 10 µM; 24 h; SM minimal medium; subpopulation (auxotrophy): L
In short: as §1

[5] = system: Saccharomyces cerevisiae BY4741 SeMeCo community; experiment: z-score of subpopulation abundance vs DMSO median, subpopulation auxotrophic for U; higher = larger share of this subpopulation than in DMSO controls; conditions: 10 µM; 24 h; SM minimal medium; subpopulation (auxotrophy): U
In short: as §1

[6] = system: Saccharomyces cerevisiae BY4741 SeMeCo community; experiment: z-score of subpopulation abundance vs DMSO median, subpopulation auxotrophic for H; higher = larger share of this subpopulation than in DMSO controls; conditions: 10 µM; 24 h; SM minimal medium; subpopulation (auxotrophy): H
In short: as §1

[7] = system: Saccharomyces cerevisiae BY4741 SeMeCo community; experiment: z-score of subpopulation abundance vs DMSO median, subpopulation auxotrophic for LU; higher = larger share of this subpopulation than in DMSO controls; conditions: 10 µM; 24 h; SM minimal medium; subpopulation (auxotrophy): LU
In short: as §1

[8] = system: Saccharomyces cerevisiae BY4741 SeMeCo community; experiment: z-score of subpopulation abundance vs DMSO median, subpopulation auxotrophic for LM; higher = larger share of this subpopulation than in DMSO controls; conditions: 10 µM; 24 h; SM minimal medium; subpopulation (auxotrophy): LM
In short: as §1

[9] = system: Saccharomyces cerevisiae BY4741 SeMeCo community; experiment: z-score of subpopulation abundance vs DMSO median, subpopulation auxotrophic for HM; higher = larger share of this subpopulation than in DMSO controls; conditions: 10 µM; 24 h; SM minimal medium; subpopulation (auxotrophy): HM
In short: as §1

[10] = system: Saccharomyces cerevisiae BY4741 SeMeCo community; experiment: z-score of subpopulation abundance vs DMSO median, subpopulation auxotrophic for HU; higher = larger share of this subpopulation than in DMSO controls; conditions: 10 µM; 24 h; SM minimal medium; subpopulation (auxotrophy): HU
In short: as §1

[11] = system: Saccharomyces cerevisiae BY4741 SeMeCo community; experiment: z-score of subpopulation abundance vs DMSO median, subpopulation auxotrophic for UM; higher = larger share of this subpopulation than in DMSO controls; conditions: 10 µM; 24 h; SM minimal medium; subpopulation (auxotrophy): UM
In short: as §1

[12] = system: Saccharomyces cerevisiae BY4741 SeMeCo community; experiment: z-score of subpopulation abundance vs DMSO median, subpopulation auxotrophic for HL; higher = larger share of this subpopulation than in DMSO controls; conditions: 10 µM; 24 h; SM minimal medium; subpopulation (auxotrophy): HL
In short: as §1

[13] = system: Saccharomyces cerevisiae BY4741 SeMeCo community; experiment: z-score of subpopulation abundance vs DMSO median, subpopulation auxotrophic for HLM; higher = larger share of this subpopulation than in DMSO controls; conditions: 10 µM; 24 h; SM minimal medium; subpopulation (auxotrophy): HLM
In short: as §1

[14] = system: Saccharomyces cerevisiae BY4741 SeMeCo community; experiment: z-score of subpopulation abundance vs DMSO median, subpopulation auxotrophic for HUM; higher = larger share of this subpopulation than in DMSO controls; conditions: 10 µM; 24 h; SM minimal medium; subpopulation (auxotrophy): HUM
In short: as §1

[15] = system: Saccharomyces cerevisiae BY4741 SeMeCo community; experiment: z-score of subpopulation abundance vs DMSO median, subpopulation auxotrophic for LUM; higher = larger share of this subpopulation than in DMSO controls; conditions: 10 µM; 24 h; SM minimal medium; subpopulation (auxotrophy): LUM
In short: as §1

[16] = system: Saccharomyces cerevisiae BY4741 SeMeCo community; experiment: z-score of subpopulation abundance vs DMSO median, subpopulation auxotrophic for HLUM; higher = larger share of this subpopulation than in DMSO controls; conditions: 10 µM; 24 h; SM minimal medium; subpopulation (auxotrophy): HLUM
In short: as §1

[17] = system: Saccharomyces cerevisiae BY4741 SeMeCo community; experiment: z-score of subpopulation abundance vs DMSO median, subpopulation auxotrophic for HLU; higher = larger share of this subpopulation than in DMSO controls; conditions: 10 µM; 24 h; SM minimal medium; subpopulation (auxotrophy): HLU
In short: as §1

Row | SMILES | mean cell size [1] | z-score of prototroph abundance [2] | z-score of subpopulation abundance [3] | z-score of subpopulation abundance [4] | z-score of subpopulation abundance [5] | z-score of subpopulation abundance [6] | z-score of subpopulation abundance [7] | z-score of subpopulation abundance [8] | z-score of subpopulation abundance [9] | z-score of subpopulation abundance [10] | z-score of subpopulation abundance [11] | z-score of subpopulation abundance [12] | z-score of subpopulation abundance [13] | z-score of subpopulation abundance [14] | z-score of subpopulation abundance [15] | z-score of subpopulation abundance [16] | z-score of subpopulation abundance [17]
1 | CCC(=O)NS(=O)(=O)c1ccc(-c2c(-c3ccccc3)noc2C)cc1 [Parecoxib Sodium] | 12.39 ± 0.068 | -1.76 | 0.75 | 0.68 | 0.97 | 0.01 | 0.31 | 1 | 1.65 | 0.55 | 0.8 | 1.38 | 0.26 | 1.38 | 1.18 | 0.78 | 
2 | COc1cc2c(cc1OC)-c1cc3ccc(OC)c(OC)c3c[n+]1CC2 [Palmatine] | 12.41 ± 0.069 | -0.25 |  |  | -0.98 | -0.08 |  | 1.94 | 1.01 | -1.11 | -0.01 | 1.04 | 0.37 |  | 1.08 |  | 1.86
3 | CCCCCCCCCCCCCCCCCCOP(=O)([O-])OC1CC[N+](C)(C)CC1 [Perifosine (KRX-0401)] | 9.8 ± 0.56 | -18.5 | -5.15 | -0.46 | -2.84 | 3.48 | 12.1 | 1.78 | 12.7 | 8.89 | 7.06 | 18.8 | 31.5 | 45.1 | 10.2 | 180 | 
4 | O=c1[nH]c2ccccc2n1CCN1CCN(c2cccc(C(F)(F)F)c2)CC1 [Flibanserin] | 12.25 ± 0.046 | 0.65 | -0.31 | -0.73 | 0.4 | -0.96 | -0.2 | -0.37 | -0.79 | -0.17 |  | -0.75 | -0.86 | -0.15 | -0.43 | -0.98 | 
5 | CC(=O)OCC(COC(C)=O)OC(C)=O [Triacetin] | 12.4 ± 0.15 | 0.21 | -0.16 | -0.06 | 0.01 | 0.22 | -0.81 | 0.2 | 0.03 | 0.55 | -0.42 |  | -0.57 | 0.7 | 0.32 | -0.48 | 
6 | CN(Cc1cnc2nc(N)nc(N)c2n1)c1ccc(C(=O)N[C@@H](CCC(=O)O)C(=O)O)cc1 [Methotrexate] | 15.5 ± 0.33 | -1.88 | -4.24 | -0.82 | -2.91 | 8.39 | -1.77 | 1.07 | 6.94 | 1.71 | -4.22 |  | 8.99 | 0 | 0.73 | 6.15 | 
7 | COc1ccc2[nH]c([S+]([O-])Cc3ncc(C)c(OC)c3C)nc2c1 (configuration not stated) [Omeprazole Sodium] | 12.1 ± 0.19 | 0.8 | -0.71 | 0.3 | -1.22 | 1.92 | -0.12 | -0.57 | -0.21 | -0.78 | -1.63 | 0.77 | -0.14 | -0.81 | -0.98 | -0.1 | 
8 | Cc1ncc([N+](=O)[O-])n1CC(C)O (configuration not stated) [Secnidazole] | 12.4 ± 0.14 | -0.48 |  | -0.91 | 1.82 | -0.22 |  |  |  | 0.82 | 0.75 | -0.51 | -0.55 | 0.55 | -0.06 | -0.46 | 0.35
9 | CN1CCOC(c2ccccc2)c2ccccc2C1 (configuration not stated) [Nefopam HCl] | 12.1 ± 0.25 |  | 0.02 | -1.02 | 0.26 | -0.62 | 0.08 | -0.2 | -0.51 | 0.21 | 0.37 |  | -0.41 | -0.51 | -0.26 | -0.19 | 
10 | COc1ccc(C[C@H](N)C(=O)N[C@H]2[C@@H](O)[C@H](n3cnc4c(N(C)C)ncnc43)O[C@@H]2CO)cc1 [Puromycin 2HCl] |  |  |  | -0.61 | 0.92 | -0.66 |  | -0.47 | 0 | 0.15 | 1.61 | -0.16 | -0.12 | 0.39 | -0.39 | -0.22 | -0.44
11 | CC1=C(C(=O)O)N2C(=O)[C@@H](NC(=O)[C@H](N)c3ccccc3)[C@H]2SC1 [Cephalexin] | 12 ± 0.24 | -0.14 | 1.37 | 0.02 | -1.02 | 0.56 | -0.21 | 0.35 | 1.28 | -0.74 | -0.17 | 0.67 | -0.53 | 0.41 | -0.42 | -0.42 | 
12 | O=C1N=C(O)NC1(c1ccccc1)c1ccccc1 [Phenytoin Sodium] | 12.527 ± 0.0075 | -0.72 | -0.37 | 0.11 | 1.21 |  | 0.96 | -0.6 | -1.02 | -0.05 | 0.67 | -0.83 | 0.15 | 0.83 |  | 1.18 | 
13 | Nc1ccc2cc3ccc(N)cc3nc2c1 [Proflavine Hemisulfate] | 12.06 ± 0.0063 | 5.49 | 6.69 | -8.37 | -8.08 | 5.37 | -9.25 | -5.03 | 6.84 | -6.91 | -8.07 | -4.25 | -2.37 | -4.39 | -5.16 | -2.15 | 
14 | CN[C@@H]1[C@H](O[C@H]2[C@H](O[C@H]3[C@H](O)[C@@H](O)[C@H](NC(=N)N)[C@@H](O)[C@@H]3NC(=N)N)O[C@@H](C)[C@]2(O)CO)O[C@@H](CO)[C@H](O)[C@H]1O [Dihydrostreptomycin sulfate] | 12.2 ± 0.26 | 0.5 | -0.56 | 0.01 | 0.78 | -0.62 | -0.74 | -0.32 | -0.91 | -0.87 | -0.47 | -0.83 | 0.47 | -0.82 | -0.71 | 0.3 | 
